Assay results from PubChem BioAssay AID652118 (Broad Institute, 2013).
Measured potencies and affinities stand elsewhere. Values without a mark were called inactive.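 The calls were made as follows: active = compounds lowering cell ATP signal whose fitted half-effect concentration is at most twice the top tested dose; inconclusive = flat curves with 30 to 70% signal loss, or poor fits; inactive = the rest.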

Experiment: loss of viability in hepatoma HepG2 cells – cell-based, ATP luminescence, dry powder, cytotoxicity control, dose response (AID 652118)
Conditions: CellTiter-Glo ATP luminescence, 48 h; series mostly up to 26 µM; activity change, negative = cytotoxicity: at the top concentration

| Compound | activity change, negative = cytotoxicity |
| --- | --- |
| C=CCOc1ccc(CN2CCC(CCOc3ccccc3)(C(=O)N(C)CC)CC2)cc1Cl | -7.02% |
| CCOC(=O)C1(Cc2cccc(OC)c2)CCN(Cc2ccc(O)c(Cl)c2)CC1 | -6.29% |
| CCOC(=O)C1CCN(C(=O)OC(C)(C)C)CC1 | -0.439% |
| CC(C)OC(=O)C1(CCOc2ccccc2)CCN(Cc2ccc(O)c(Cl)c2)CC1 | -7.24% |
| C=CCOc1ccc(CN2CCC(CCOc3ccccc3)(C(=O)OCC)CC2)cc1Cl | -11.7% |
| CCOC(=O)c1c(CN2CCN(CCO)CC2)n(-c2ccccc2)c2cc(Br)c(O)cc12 | -23.9% |
| CCOC(=O)C1(CCOc2ccccc2)CCN(C(=O)c2ccc(O)c(Cl)c2)CC1 | -11.1% |
| C=CCOc1ccc(CN2CCC(CCOc3ccccc3)(C(=O)N3CCCC3)CC2)cc1Cl | -16.6% |
| CCOC(=O)C1(CCOc2ccccc2)CCN(Cc2ccc(OC)c(Cl)c2)CC1 | 2.07% |
| O=C(N1CCCC1)C1(CCOc2ccccc2)CCN(Cc2ccc(O)c(Cl)c2)CC1 | -17.1% |
| CCN(C)C(=O)C1(CCOc2ccccc2)CCN(Cc2ccc(O)c(Cl)c2)CC1 | -13.9% |
